# Key:
# [1] = target: T1, Tyrosine-protein kinase ITK/TSK (Homo sapiens) (UniProt Q08881); conditions: at 1 µM;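 note: values are mean percent inhibition of ITK from the GSK PKIS screen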
# T1 sequence (whole entry): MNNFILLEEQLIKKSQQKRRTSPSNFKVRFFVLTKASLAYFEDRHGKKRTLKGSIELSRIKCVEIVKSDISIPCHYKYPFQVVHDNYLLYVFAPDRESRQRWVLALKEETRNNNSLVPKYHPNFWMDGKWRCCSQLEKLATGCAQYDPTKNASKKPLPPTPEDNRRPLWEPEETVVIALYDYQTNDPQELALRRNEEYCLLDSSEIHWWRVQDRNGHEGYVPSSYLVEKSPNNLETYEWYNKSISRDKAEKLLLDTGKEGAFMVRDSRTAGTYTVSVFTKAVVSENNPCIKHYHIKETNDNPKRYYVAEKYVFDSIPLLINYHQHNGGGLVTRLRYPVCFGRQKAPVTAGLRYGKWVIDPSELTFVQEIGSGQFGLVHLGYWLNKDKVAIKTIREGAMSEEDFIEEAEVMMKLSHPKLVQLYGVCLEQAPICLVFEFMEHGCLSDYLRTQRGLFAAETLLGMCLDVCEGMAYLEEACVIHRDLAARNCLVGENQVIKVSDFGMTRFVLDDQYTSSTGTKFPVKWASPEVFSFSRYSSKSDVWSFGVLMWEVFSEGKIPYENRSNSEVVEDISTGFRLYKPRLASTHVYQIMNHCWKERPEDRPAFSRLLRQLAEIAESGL
# [2] = target: Tyrosine-protein kinase JAK1 (Homo sapiens) (UniProt P23458); conditions: at 0.1 µM
# Chain of Tyrosine-protein kinase JAK1 (Homo sapiens) (P23458 whole entry): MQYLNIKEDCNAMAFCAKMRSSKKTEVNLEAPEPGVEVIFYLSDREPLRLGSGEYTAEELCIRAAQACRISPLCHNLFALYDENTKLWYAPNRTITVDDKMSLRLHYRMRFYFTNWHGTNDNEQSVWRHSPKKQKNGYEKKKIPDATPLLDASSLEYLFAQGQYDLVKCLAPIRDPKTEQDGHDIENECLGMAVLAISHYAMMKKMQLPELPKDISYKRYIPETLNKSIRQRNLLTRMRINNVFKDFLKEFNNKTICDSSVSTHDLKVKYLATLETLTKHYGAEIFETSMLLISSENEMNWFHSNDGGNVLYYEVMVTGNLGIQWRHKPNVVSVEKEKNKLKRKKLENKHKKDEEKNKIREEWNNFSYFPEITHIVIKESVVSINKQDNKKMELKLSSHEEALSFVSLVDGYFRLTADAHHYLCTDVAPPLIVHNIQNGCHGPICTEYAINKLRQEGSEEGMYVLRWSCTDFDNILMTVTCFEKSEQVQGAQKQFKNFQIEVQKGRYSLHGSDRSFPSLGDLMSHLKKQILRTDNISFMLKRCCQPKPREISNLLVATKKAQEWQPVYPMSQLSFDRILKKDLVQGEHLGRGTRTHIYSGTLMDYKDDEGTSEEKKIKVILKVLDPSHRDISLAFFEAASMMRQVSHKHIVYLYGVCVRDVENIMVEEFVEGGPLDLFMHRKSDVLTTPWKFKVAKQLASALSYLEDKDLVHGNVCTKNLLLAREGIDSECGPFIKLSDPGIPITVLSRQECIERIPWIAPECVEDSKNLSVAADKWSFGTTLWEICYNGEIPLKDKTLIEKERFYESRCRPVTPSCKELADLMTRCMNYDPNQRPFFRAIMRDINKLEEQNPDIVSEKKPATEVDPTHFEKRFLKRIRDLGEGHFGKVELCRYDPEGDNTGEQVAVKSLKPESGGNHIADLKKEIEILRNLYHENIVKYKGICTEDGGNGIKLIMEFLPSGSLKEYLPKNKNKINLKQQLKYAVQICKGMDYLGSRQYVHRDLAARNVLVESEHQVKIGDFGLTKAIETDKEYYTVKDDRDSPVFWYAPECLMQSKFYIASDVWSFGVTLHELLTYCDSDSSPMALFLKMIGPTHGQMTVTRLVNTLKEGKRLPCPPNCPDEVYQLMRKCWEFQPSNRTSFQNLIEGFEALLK
# [3] = target: Tyrosine-protein kinase JAK1 (Homo sapiens) (UniProt P23458); conditions: at 1 µM
# [4] = target: Tyrosine-protein kinase JAK2 (Homo sapiens) (UniProt O60674); conditions: at 0.1 µM
# Chain of Tyrosine-protein kinase JAK2 (Homo sapiens) (O60674 whole entry): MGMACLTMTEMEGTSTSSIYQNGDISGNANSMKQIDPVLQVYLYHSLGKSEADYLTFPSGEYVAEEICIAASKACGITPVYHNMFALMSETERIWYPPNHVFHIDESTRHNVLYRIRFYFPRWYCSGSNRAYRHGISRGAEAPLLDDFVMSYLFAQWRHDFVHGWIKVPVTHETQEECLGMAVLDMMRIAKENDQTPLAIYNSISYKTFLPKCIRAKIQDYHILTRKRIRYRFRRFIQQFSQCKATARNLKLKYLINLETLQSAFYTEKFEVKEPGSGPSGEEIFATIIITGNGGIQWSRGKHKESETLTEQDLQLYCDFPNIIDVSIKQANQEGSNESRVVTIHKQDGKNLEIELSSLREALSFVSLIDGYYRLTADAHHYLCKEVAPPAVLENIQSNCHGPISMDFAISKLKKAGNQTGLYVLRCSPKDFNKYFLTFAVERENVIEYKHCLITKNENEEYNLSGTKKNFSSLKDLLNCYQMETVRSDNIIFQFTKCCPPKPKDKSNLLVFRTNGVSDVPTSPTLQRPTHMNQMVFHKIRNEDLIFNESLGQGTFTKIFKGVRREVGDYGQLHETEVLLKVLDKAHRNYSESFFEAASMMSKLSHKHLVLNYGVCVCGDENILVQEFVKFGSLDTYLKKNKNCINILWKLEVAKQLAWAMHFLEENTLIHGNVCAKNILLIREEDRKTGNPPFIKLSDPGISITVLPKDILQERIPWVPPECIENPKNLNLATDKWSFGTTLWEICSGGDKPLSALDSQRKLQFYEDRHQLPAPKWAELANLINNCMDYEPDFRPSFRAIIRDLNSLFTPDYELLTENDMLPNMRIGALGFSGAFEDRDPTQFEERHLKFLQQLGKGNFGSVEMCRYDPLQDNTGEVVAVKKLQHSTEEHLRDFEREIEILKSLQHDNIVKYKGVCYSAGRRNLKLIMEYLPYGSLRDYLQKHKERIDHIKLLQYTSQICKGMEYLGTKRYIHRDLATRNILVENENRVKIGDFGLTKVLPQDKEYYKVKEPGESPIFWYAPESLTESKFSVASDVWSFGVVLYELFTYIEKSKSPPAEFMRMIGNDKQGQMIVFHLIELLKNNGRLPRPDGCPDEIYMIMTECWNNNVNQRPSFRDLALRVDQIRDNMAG
# [5] = target: Tyrosine-protein kinase JAK2 (Homo sapiens) (UniProt O60674); conditions: at 1 µM
# [6] = target: T2, Tyrosine-protein kinase JAK3 (Homo sapiens) (UniProt P52333); conditions: at 0.1 µM
# T2 sequence (whole entry): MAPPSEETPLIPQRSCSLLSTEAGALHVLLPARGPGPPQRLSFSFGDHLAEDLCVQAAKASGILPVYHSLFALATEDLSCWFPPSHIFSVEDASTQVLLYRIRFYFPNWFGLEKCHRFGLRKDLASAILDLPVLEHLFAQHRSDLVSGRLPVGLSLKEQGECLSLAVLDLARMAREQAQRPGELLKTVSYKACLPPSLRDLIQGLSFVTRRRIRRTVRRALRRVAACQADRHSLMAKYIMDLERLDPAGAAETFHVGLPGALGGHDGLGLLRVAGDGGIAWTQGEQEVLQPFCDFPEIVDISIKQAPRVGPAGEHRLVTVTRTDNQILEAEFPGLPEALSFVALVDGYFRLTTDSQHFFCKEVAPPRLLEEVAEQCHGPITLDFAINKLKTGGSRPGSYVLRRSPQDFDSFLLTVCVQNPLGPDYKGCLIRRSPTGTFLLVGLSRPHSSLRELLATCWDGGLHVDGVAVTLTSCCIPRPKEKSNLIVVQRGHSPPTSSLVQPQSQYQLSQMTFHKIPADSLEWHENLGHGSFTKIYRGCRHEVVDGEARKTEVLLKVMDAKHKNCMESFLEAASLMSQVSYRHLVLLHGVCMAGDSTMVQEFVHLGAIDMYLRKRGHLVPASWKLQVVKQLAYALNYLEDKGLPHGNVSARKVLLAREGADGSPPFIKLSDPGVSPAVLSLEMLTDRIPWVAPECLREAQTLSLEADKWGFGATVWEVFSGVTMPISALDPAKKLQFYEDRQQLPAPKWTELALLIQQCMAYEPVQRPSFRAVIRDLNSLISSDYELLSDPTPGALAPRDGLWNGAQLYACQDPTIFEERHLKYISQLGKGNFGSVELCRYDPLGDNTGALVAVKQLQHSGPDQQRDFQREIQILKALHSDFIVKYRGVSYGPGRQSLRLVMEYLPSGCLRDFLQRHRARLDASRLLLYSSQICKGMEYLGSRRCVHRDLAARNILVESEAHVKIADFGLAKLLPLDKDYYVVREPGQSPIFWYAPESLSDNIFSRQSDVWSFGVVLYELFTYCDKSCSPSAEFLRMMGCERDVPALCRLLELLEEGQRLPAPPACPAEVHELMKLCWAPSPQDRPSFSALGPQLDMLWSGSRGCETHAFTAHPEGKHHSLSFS
# [7] = target: T2, Tyrosine-protein kinase JAK3 (Homo sapiens); conditions: at 1 µM
# [8] = target: Vascular endothelial growth factor receptor 2 (Homo sapiens) (UniProt P35968); conditions: at 0.1 µM
# Chain of Vascular endothelial growth factor receptor 2 (Homo sapiens) (P35968 whole entry): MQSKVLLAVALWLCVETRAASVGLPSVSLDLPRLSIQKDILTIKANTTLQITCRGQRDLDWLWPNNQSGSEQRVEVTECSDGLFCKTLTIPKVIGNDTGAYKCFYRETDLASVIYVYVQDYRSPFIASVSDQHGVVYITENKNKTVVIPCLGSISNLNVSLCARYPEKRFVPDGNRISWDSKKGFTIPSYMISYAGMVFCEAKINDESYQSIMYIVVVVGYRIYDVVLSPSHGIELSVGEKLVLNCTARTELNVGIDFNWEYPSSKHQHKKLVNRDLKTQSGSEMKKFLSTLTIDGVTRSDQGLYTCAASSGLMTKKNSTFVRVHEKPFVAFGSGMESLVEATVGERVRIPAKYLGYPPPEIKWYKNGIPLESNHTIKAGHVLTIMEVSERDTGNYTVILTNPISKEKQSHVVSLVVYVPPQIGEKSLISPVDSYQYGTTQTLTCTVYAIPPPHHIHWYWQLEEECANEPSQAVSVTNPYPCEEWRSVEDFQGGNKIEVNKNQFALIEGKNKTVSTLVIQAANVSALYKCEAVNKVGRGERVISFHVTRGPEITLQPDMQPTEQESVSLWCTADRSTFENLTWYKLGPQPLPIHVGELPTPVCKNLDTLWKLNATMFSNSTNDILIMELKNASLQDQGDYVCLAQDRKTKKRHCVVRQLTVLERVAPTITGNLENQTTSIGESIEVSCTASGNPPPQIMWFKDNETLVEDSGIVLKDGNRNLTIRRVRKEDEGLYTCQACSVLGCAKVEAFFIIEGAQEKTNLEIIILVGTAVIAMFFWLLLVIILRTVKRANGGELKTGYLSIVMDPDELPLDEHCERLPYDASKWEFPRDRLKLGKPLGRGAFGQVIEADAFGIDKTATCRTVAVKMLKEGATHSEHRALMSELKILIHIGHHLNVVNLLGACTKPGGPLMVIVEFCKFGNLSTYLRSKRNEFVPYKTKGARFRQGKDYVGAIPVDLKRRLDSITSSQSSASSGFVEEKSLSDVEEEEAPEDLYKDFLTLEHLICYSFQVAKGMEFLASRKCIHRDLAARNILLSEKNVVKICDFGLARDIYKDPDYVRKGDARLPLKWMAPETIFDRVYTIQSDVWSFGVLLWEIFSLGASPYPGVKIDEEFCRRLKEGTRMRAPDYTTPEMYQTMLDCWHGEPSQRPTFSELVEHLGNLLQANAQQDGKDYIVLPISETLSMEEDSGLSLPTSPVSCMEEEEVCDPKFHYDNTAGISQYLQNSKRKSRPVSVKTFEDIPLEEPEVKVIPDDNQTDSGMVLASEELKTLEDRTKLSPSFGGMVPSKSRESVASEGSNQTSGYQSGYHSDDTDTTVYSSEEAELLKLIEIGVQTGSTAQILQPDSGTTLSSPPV
# [9] = target: Vascular endothelial growth factor receptor 2 (Homo sapiens) (UniProt P35968); conditions: at 1 µM
# [10] = target: Mast/stem cell growth factor receptor Kit (Homo sapiens) (UniProt P10721); conditions: at 0.1 µM;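 note: values are mean inhibition of KIT, from the GSK PKIS dataset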
# Chain of Mast/stem cell growth factor receptor Kit (Homo sapiens) (P10721 whole entry): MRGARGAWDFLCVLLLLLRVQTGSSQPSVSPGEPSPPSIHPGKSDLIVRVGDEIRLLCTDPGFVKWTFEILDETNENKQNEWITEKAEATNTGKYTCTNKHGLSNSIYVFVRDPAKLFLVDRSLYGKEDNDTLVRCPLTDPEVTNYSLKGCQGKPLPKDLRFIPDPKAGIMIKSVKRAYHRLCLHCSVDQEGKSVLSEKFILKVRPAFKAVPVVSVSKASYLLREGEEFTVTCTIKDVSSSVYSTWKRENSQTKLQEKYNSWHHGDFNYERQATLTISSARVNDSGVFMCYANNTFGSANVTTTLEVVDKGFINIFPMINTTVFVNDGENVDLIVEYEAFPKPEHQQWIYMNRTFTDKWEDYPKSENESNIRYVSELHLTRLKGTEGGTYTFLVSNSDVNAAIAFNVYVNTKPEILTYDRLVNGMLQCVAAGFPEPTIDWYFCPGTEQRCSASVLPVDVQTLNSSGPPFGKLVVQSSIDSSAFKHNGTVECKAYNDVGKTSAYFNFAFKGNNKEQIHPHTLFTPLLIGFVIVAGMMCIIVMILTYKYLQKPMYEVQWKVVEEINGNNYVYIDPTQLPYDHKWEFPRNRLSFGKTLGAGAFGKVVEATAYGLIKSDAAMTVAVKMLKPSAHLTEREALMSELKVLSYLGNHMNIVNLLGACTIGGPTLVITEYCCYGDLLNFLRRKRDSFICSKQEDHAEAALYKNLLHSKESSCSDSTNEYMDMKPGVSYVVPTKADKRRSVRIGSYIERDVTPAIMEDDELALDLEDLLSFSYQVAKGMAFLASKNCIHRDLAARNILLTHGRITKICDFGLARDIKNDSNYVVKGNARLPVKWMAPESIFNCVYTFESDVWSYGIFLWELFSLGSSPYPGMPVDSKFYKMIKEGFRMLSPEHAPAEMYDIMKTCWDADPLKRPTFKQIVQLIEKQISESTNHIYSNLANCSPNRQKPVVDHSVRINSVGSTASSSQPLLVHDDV
SMILES,inhibition [1] [%],inhibition [2] [%],inhibition [3] [%],inhibition [4] [%],inhibition [5] [%],inhibition [6] [%],inhibition [7] [%],inhibition [8] [%],inhibition [9] [%],inhibition [10] [%]
CC(C)c1ccc2c(c1)NC(=O)/C2=N/Nc1ccc(S(N)(=O)=O)cc1,2.46,-0.53,0.94,-1.94,-0.2,-0.51,1.08,1.26,4.21,7.67
FC(F)(F)c1ccc(-c2nn3ncccc3c2-c2ccnc(Nc3ccc4c(c3)OCCO4)n2)cc1,4.7,7.49,24.3,-0.67,-0.89,6.03,4.36,-0.31,9.68,6.76
COc1cccc(-n2ncc3c(N/N=C/c4ccc(S(C)(=O)=O)cc4)ncnc32)c1,0.29,1.39,6.92,1.22,11.5,-4.07,5.53,31.4,66.4,16
Nc1nccc(-c2c(-c3ccc(F)cc3)ncn2CCCN2CCOCC2)n1,2.18,2.73,17.8,1.23,0.43,-0.85,-0.57,4.12,11.2,3.2
COc1cc2ncnc(Nc3ccc(C)c(O)c3)c2cc1OC,1.28,1.62,12.6,1.49,0.53,-1.17,2.14,75.4,72,9.08
O=S(=O)(CCOCc1ccc(-c2ccc3ncnc(Nc4ccc(OCc5cccc(F)c5)c(Cl)c4)c3c2)o1)c1ccccc1,1,1.54,2.21,0.38,0.42,0.16,2.6,1.71,8,1.81
Cc1ccc(NC(=O)CC2CC2)cc1-c1ccc(C(=O)NCC2CC2)cc1,1.47,1.27,6.97,1.47,5.47,-0.78,2.17,9.88,12.3,3.18
CCn1c(-c2nonc2N)nc2c(C#CC(C)(C)O)nc(OCCNC)cc21,0.12,1.27,2.83,2.5,3.3,-2.54,-0.89,16.2,64.8,4.99
O=C1Nc2ccc(-c3cccnc3)cc2C1=Cc1cc(Br)c(O)c(Br)c1,2.67,2.38,1.97,1.07,3.68,-1.1,15.8,4.5,10.1,3.48
CCOc1nccc2c1nc(-c1nonc1N)n2CC,3.31,6.31,18.7,1.55,1.18,0.47,4.71,9.84,23.8,3.38
OCc1ccc(-c2nc(-c3ccccn3)c(-c3ccc4c(c3)OCO4)[nH]2)cc1,2.5,3.55,3.24,2.17,3.4,-1.9,0.74,7.67,6.53,13.1
NS(=O)(=O)c1ccc(N/N=C2\C(=O)Nc3ccc(Cl)cc32)cc1,4.1,4.77,11.7,1.28,1.55,-2.01,1.21,1.7,16.9,41.3
COc1ccc2ncnc(Nc3ccc(OCc4ccccc4)cc3)c2c1,1.7,1.35,3.3,1.02,0.06,0.27,0.67,1.51,3,3.24
NC(=O)c1cccc(Nc2nccc(Nc3cccc(F)c3)n2)c1,2.4,3.17,32,2.34,46.6,-1.62,2.72,5.1,44.7,42.5
N#Cc1cccc(Nc2nccc(-c3cnn4ncccc34)n2)c1,21.1,2.54,14.9,2.15,22.1,5.73,36.2,12.1,43.9,78.3
CS(=O)(=O)Nc1cccc(-c2ccc3c(NC(=O)C4CC4)n[nH]c3c2)c1,1.71,0.09,0.48,0.43,1.32,-0.13,2.96,1.1,7.91,-1.41
N#Cc1c(NC(=O)c2ccccc2F)sc2c1CCCC2,0.32,0.4,-1.49,-0.7,-1.01,-1.04,2.45,-3.31,-0.36,-4.4

SMILES,inhibition [1] [%],inhibition [2] [%],inhibition [3] [%],inhibition [4] [%],inhibition [5] [%],inhibition [6] [%],inhibition [7] [%],inhibition [8] [%],inhibition [9] [%],inhibition [10] [%]
CN(C)C(=O)O[C@@H]1CN[C@@H](C#Cc2cc3ncnc(Nc4ccc(OCc5cccc(F)c5)c(Cl)c4)c3s2)C1,0.1,1.28,0.05,0.23,-0.45,0.14,2.09,0.75,3.31,-1.17
c1ccc(Nc2ncc(-c3ccccc3)o2)cc1,1.67,8.4,8.08,1.08,1.6,-1.29,-1.89,4.68,19.8,30.9
CN(c1ccc(NC(=O)Nc2ccc(OC(F)(F)F)cc2)cc1)c1ccnc(Nc2cccc(S(N)(=O)=O)c2)n1,67.3,2.28,12.8,0.3,1.31,-2.38,-1.69,78.8,99.6,37.5
CCCN1CCCC(c2ccc(Nc3nc(Nc4cc(F)ccc4C(N)=O)c4cc[nH]c4n3)c(OC)c2)C1 (stereo unspecified),6,-0.47,-0.81,1.82,2.51,-1.48,-3.27,7.45,16.6,8.98
NS(=O)(=O)c1cccc(-c2cc3ccncc3cc2OCc2ccccc2)c1,3.72,0.51,2.7,1.82,0.92,-0.33,0.81,13.4,17.1,6.67
COC(=O)c1ccc2c(c1)C(=Cc1cc(Br)c(O)c(Br)c1)C(=O)N2,3,3.26,12.2,1.7,6.21,1.39,7.25,3.9,24.5,3.84
[O-][S+]1CCN(Cc2ccc(-c3ccc4ncnc(Nc5ccc(OCc6ccccc6)c(Cl)c5)c4c3)o2)CC1,1.13,1.27,2.62,0.66,-0.25,-1.01,-0.24,0.96,4,1.98
COc1cccc(-n2ncc3c(N/N=C/c4ccc(C)cc4)ncnc32)c1,3.5,5.68,3.83,1.5,1.98,-0.38,1.11,6.36,19.1,6.06
COC(=O)Nc1nc2cc(Oc3ccc(NC(=O)Nc4cccc(Br)c4)cc3)ccc2[nH]1,1.87,5.36,11.8,1.09,3.06,-0.45,1.27,,,84.5
Cc1ccc2c(-c3ccnc(Nc4cccc(C(F)(F)F)c4)n3)c(-c3ccccc3)nn2n1,1.69,6.27,4.74,1.01,2.03,-1.71,-2.26,17.7,69.3,9.72
Cc1ccc2c(-c3ccnc(Nc4ccc5c(c4)OCCO5)n3)c(-c3ccc(C(F)(F)F)cc3)nn2n1,1.1,1.09,1.09,0.16,-1.16,-2.23,1.23,-0.67,2.81,-0.52
COc1ccc(-c2nn3ncccc3c2-c2ccnc(Nc3cccc(C(F)(F)F)c3)n2)cc1,1.39,2.27,3.13,0.53,0.47,-3.85,-0.01,3.64,11.1,3.46
COc1cc2ncnc(Nc3ccc4c(cnn4Cc4ccccc4)c3)c2cc1OC,1.9,4.18,2.43,1.01,1.11,-1.67,1.82,6.63,47.6,2.37
C[C@@H](Oc1cc(-n2cnc3ccc(OCC4CCN(C)CC4)cc32)sc1C(N)=O)c1ccccc1C(F)(F)F,0.89,-1.08,-2.39,-0.93,2.51,-0.8,30.1,2.65,34.4,-0.76
CN1CCN(C(=O)c2ccc(NC(=O)Nc3ccc(N(C)c4ccnc(Nc5ccc(CS(C)(=O)=O)cc5)n4)cc3)cc2)CC1,38.7,2.49,20.6,3.54,49.7,-1.34,26.2,21.4,69.2,65.6
O=C(Nc1ccc(Oc2ccc3[nH]c(NC(=O)c4ccco4)nc3c2)cc1)Nc1cc(C(F)(F)F)ccc1F,0.22,-1.24,0.27,1.11,7.23,-3.43,-2.59,,,30.5
CN(C)CCCn1c(-c2nonc2N)nc2cnccc21,0.92,4.69,6.17,1.25,0.79,-1.68,-0.27,4.41,8.24,2.22

# Reference: ChEMBL document CHEMBL1961873, “Compounds: GSK PKIS; Assays: Nanosyn kinase panel” (2012)
